# Laboratory results: PubChem BioAssay AID1851 (National Center for Advancing Translational Sciences (NCATS), 2009)
# The whole screen tested about 16,000 compounds, of which about 5,800 (36%) were called active. Roughly 23% stayed inconclusive and do not appear here. Some of the results follow. A number with no mark means an inactive call. The call rests on the fitted dose curve; in most records, active means well fitted curve in the direction sought with a large enough effect; inconclusive means small, poorly fitted or top-dose-only effect, or effect the other way; inactive means no such curve, though single readings can be large or run the other way.
# Molecular target: Cytochrome P450 2C19 (Homo sapiens) (UniProt P33261)
# Sequence (P33261 whole entry, looked up): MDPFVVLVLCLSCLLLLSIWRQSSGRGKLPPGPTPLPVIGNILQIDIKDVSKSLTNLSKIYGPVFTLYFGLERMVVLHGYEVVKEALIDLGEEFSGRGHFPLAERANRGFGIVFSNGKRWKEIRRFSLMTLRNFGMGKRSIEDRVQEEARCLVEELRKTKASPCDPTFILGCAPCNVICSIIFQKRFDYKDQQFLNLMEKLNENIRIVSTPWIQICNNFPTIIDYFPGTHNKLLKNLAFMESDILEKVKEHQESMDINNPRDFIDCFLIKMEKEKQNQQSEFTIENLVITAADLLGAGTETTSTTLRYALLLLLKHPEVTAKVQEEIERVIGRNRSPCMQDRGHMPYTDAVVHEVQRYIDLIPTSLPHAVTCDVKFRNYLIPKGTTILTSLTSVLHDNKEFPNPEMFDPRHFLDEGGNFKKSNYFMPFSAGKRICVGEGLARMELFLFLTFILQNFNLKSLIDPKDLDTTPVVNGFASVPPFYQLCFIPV
# Experiment: Cytochrome panel assay with activity outcomes
# Details: recombinant CYP, pro-luciferin dealkylation, luminescence, p450-cyp2c19; series mostly up to 57.1 µM
# On the % scale 0 is the no-effect control and ±100 the full control effect.
SMILES,"activity, negative = inhibition",AC50
O=C(N/N=C/c1ccccn1)c1ccco1,,inactive
CC(=O)NCCNc1ncncc1-c1ccccc1C(F)(F)F,,inactive
CC(C)c1nnc(-c2ccc(Cl)cc2)c(N(C)C)n1,,2.51 µM (active)
CCOC(=O)CN(C(=O)CCC(=O)Nc1cc(C)on1)C(C(=O)NC1CCCC1)c1cccnc1 (stereo unspecified),,28.2 µM (active)
Cc1ccc(-n2c(=O)c3sccc3n(CC(=O)NCc3ccco3)c2=O)cc1F,,inactive
Cc1ccc(NCCC(=O)c2ccc(Cl)cc2)cc1,,1.41 µM (active)
CCOc1ccc(OCC)c(-c2c(=O)n(OCc3ccccc3C(=O)OC)c3ccccc3[n+]2[O-])c1,,4.47 µM (active)
O=C(O)/C(=C\c1ccc(O)cc1)c1cccc2ccccc12,-11.8% [at 11.4 µM],
CC1(C)OC[C@@H]2O[C@H](n3cnc4c(N)nc(Cl)nc43)[C@@H](OS(C)(=O)=O)[C@@H]2O1,8% [at 11.4 µM],
COc1ccc(-n2c(=O)c(-c3ccc(F)cc3)nc3cncnc32)cc1,,inactive
COc1ccc2c(c1OC)C(=O)O[C@@H]2[C@H]1c2c(cc3c(c2OC)OCO3)CCN1C,,0.158 µM (active)
C[C@@H]1/C=C\CC(=O)OC[C@H]2O[C@@H](C=C[C@@H]2O)[C@H](C)/C=C\CC(=O)OC[C@H]2O[C@H]1C=C[C@@H]2O,-20.1% [at 11.4 µM],
O=C(O)CC/C=C\C[C@@H]1CO[C@H](c2ccccc2Cl)O[C@@H]1c1ccccc1O,,inactive
CS(=O)(=O)N1CCC2(CCN(C(=O)Nc3cccc(C#N)c3)CC2)CC1,,inactive
COc1ccc(COC(=O)N/N=C2/C[C@@H](O)[C@@H](O)[C@@H]3[C@@H]4C(=O)N(C(C)(C)C)C(=O)[C@H]4CC[C@@H]23)cc1,1.08% [at 11.4 µM],
O=c1c2ccccc2nc2n1CCC2,,inactive
Nc1ccc(CCNc2ncnc3c2ncn3[C@@H]2O[C@@H](CO)[C@H](O)[C@@H]2O)cc1,,inactive
COc1ccc(CNc2ncnc3ccc(-c4ccoc4)cc23)c(OC)c1,,7.94 µM (active)
C[C@@H](C(=O)Nc1ccc2ccccc2c1)[C@H]1C[C@]1(C)[C@H](NP(=O)(c1ccccc1)c1ccccc1)c1ccccc1,,10 µM (active)
Cc1nc2ncnn2c(C)c1CCC(=O)Nc1ccc(S(=O)(=O)N2CCCCCC2)cc1,,inactive
N[C@H](C(=O)O)c1ccc(C(=O)O)cc1,,inactive
CNc1nc(NCCOC23CC4CC(CC(C4)C2)C3)nc(OCC(F)(F)F)n1,,1.41 µM (active)
CC(C)=NOCc1ccc(-c2cc(-c3ccccc3)no2)cc1,-13.3% [at 11.4 µM],
COCCn1c(=O)c(-c2cc(F)cc(F)c2)nc2cnc(N3CCNCC3)nc21,,inactive

SMILES,"activity, negative = inhibition",AC50
CCc1nnc2sc(-c3ccc(NC(=O)c4ccco4)cc3)nn12,,28.2 µM (active)
C[N+](C)([O-])CCC=C1c2ccccc2CCc2ccccc21,,0.398 µM (active)
O=C(c1ccco1)N1CCC2(CC1)CCN(c1ccccc1)CC2,,inactive
C#CCCCO/N=C1/C[C@@H](O)[C@@H](O)[C@@H]2[C@@H]3C(=O)N(C[C@@H]4CCCO4)C(=O)[C@H]3CC[C@@H]12,1.94% [at 11.4 µM],
COC(=O)[C@@]1(Cc2ccccc2)[C@H]2c3cc(C(=O)N4CCCC4)n(C)c3C[C@H]2CN1C(=O)c1ccccc1,,3.98 µM (active)
C[N+](C)(C)CCCSc1nc2ccccc2[nH]1,32.5% [at 11.4 µM],
Cc1cccc(NS(=O)(=O)c2c(C)n[nH]c2C)c1,,7.08 µM (active)
OC[C@@H](O)CN1CCN(c2ccccc2)CC1,,inactive
C=Cc1c(C)c2cc3nc(cc4[nH]c(cc5nc(cc1[nH]2)C(C)=C5CCC(=O)O)c(CCC(=O)OC)c4C)[C@@]1(C)C3=CC=C(C(=O)OC)[C@H]1C(=O)OC (tested in a mixture with another compound),,1.26 µM (active)
Nc1ccccc1Oc1ncc(C(F)(F)F)cc1Cl,,7.94 µM (active)
COc1cccc(NC(=O)c2oc3ccccc3c2NC(=O)c2ccc3c(c2)OCO3)c1,,3.55 µM (active)
Cc1cnc(CNc2nc(-c3ccc(C(=O)N(C)C)cc3)nc3ccccc23)cn1,,inactive
CCN(CC)c1ccc(NC(=O)CN2CCN(c3ccccc3F)CC2)cc1,,14.1 µM (active)
O=S(=O)(O)C1CCNCC1,,inactive
Nc1ccc(O)c(C(=O)O)c1,,5.01 µM (active)
C[C@@]1(C(NC(=O)c2ccc(-c3ccccc3)cc2)c2ccc(Cl)cc2)C[C@H]1C1CCCCC1 (stereo partly specified),,inactive
CCCC[C@@H]1C[C@H]1C(NC(=O)c1cccs1)c1ccc(Cl)cc1 (stereo partly specified),,0.0794 µM (active)
Cc1cc(-c2ccccc2)nnc1NCCN1CCOCC1,,inactive
CCSC1=C(C#N)C2(CCCCC2)C(C#N)=C(N)N1,,5.01 µM (active)
CC(C(=O)Nc1ccccc1Sc1ccccc1)N(c1ccccc1)S(C)(=O)=O (stereo unspecified),,4.47 µM (active)
Cc1nc2sc(C#N)c(N)c2c2c1CCCC2,,11.2 µM (active)
Cc1cc(OCC(F)(F)C(F)(F)C(F)(F)C(F)(F)C(F)(F)C(F)F)nc(N)n1,,3.16 µM (active)
c1cncc(CNc2cc(-c3ccoc3)ncn2)c1,,inactive
COc1ccc2[nH]cc(CCNc3ccnc(-c4ccc(N(C)C)cc4)n3)c2c1,,6.31 µM (active)

SMILES,"activity, negative = inhibition",AC50
CC(C)CN1CCCC2(CCN(C(=O)c3cccn3C)CC2)C1,,inactive
O=C(O)c1cc(=O)cc(C(=O)O)[nH]1,,inactive
CCS(=O)(=O)N1CCC(C(=O)NCc2ccccc2OC)CC1,,39.8 µM (active)
NCCCCNCCCN,,inactive
Cc1[nH]c2ccccc2c1/C=C(\C#N)C(=O)NC(C)c1ccccc1 (stereo unspecified),,11.2 µM (active)
Cc1cc(C(C)(C)C)c(O)c(C)c1CC1=NCCN1,,inactive
O=C(O)[C@H](Cc1ccc(O)c([N+](=O)[O-])c1)N1C(=O)c2ccccc2C1=O,26.2% [at 11.4 µM],
Nc1nnnn1/N=C\c1ccc(Cl)c([N+](=O)[O-])c1,,0.2 µM (active)
CC(C)(C)NC(=O)NC(=O)CSc1nnc2ccccn12,,inactive
COc1ccc(CN2C(=O)c3ccccc3C(/C=N\OCc3ccc(F)cc3)C2=O)cc1 (stereo unspecified),,2.51 µM (active)
COc1ccc(-c2nc3cnc(N(C)C)nc3n(CCc3ccccc3)c2=O)cc1,,inactive
O=C(O)c1cccc2cccc(-c3cccc4cccc(C(=O)O)c34)c12,-9.27% [at 11.4 µM],
C=C1C(=O)C=C2CN(C(=O)c3ccccc3)[C@@](Cc3ccc(OC)cc3)(C(=O)OC)[C@@H]12,,20 µM (active)
Cc1ccc(CCNC(=O)C2CC(c3ccccc3[N+](=O)[O-])=NO2)cc1 (stereo unspecified),,11.2 µM (active)
Cc1ccnn2cc3c(=O)n(C)c(=O)n(C)c3c12,,inactive
COc1ccc(-c2nc(-c3ccccc3)c(-c3cc([N+](=O)[O-])ccc3C)[nH]2)cc1O,,8.91 µM (active)
COc1ccc(C(=O)c2c[nH]c(C(=O)NCc3cccs3)c2)cc1,,inactive
COc1ccc2[nH]cc(CCNc3ncnc4ccc(-c5ccoc5)cc34)c2c1,,7.94 µM (active)
Cc1cc(C)n2nc(SCN3C(=O)c4ccccc4C3=O)nc2n1,,2.51 µM (active)
CC1=C[N+](=O)c2ccccc2[N+]1=O,5.82% [at 11.4 µM],
COc1ccc(-c2nnn(CC(=O)NCCc3c[nH]c4ccccc34)n2)cc1OC,,8.91 µM (active)
O=C(CN(Cc1ccco1)C(=O)c1cccc(Cl)c1)Nc1c(Cl)cc(Cl)cc1Cl,,10 µM (active)
CN1CC[C@@]2(CCN3CCc4c(oc5ccccc45)[C@@H]3C2)N(C)C1=O,,inactive
O=S1(=O)C=C(N2CCOCC2)c2ccccc21,,inactive

SMILES,"activity, negative = inhibition",AC50
Cn1cccc1C(=O)N1CCC[C@@]2(CCN(c3ccncc3)C2)C1,,6.31 µM (active)
CN(C)c1cc(-c2cccc(NS(C)(=O)=O)c2)ncn1,,inactive
c1ccc(CCNCc2ccco2)nc1,-13.9% [at 11.4 µM],
Cc1c(C(=O)NN2CCOCC2)nn(-c2ccc(Cl)cc2Cl)c1-c1ccc(I)cc1,,7.94 µM (active)
Cc1cc(C)nc(NS(=O)(=O)c2ccc(N)cc2)n1,,inactive
O=c1c(-c2cccs2)nc2cncnc2n1-c1ccccc1,,6.31 µM (active)
CC(=O)N1CCC[C@@]2(CCN(c3ccncc3)C2)C1,,inactive
N#Cc1c(-c2ccccc2)ccnc1Oc1ccccc1,,1.58 µM (active)
Cc1ccccc1C(=O)c1c[nH]c(C(=O)NCC2CCCO2)c1 (stereo unspecified),,1 µM (active)
CCC(NC(=O)C1(C)CC1(Br)Br)c1ccc(C)cc1 (stereo unspecified),,2.51 µM (active)
CC(C)CN1CC[C@@]2(CCCN(S(=O)(=O)c3ccccc3)C2)C1,,inactive
O=C(OC(C(=O)O)C(OC(=O)c1ccccc1)C(=O)NCc1ccccc1)c1ccccc1 (stereo unspecified),,inactive
O=C(CSCC(=O)OCn1nnc2ccccc2c1=O)Nc1ccc(Cl)cc1,,11.2 µM (active)
O=C(NC1CCCCC1)C1CC=CCC1C(=O)OCC(Cl)=C(Cl)Cl (stereo unspecified),,10 µM (active)
O=C(NCc1ccccc1)C12CN(Cc3ccccc3)CC1C(c1cccc([N+](=O)[O-])c1)=NO2 (stereo unspecified),,2.51 µM (active)
c1ccc2c(N3CCOCC3)nc(-c3ccoc3)nc2c1,,inactive
CCn1c2ccccc2c2cc(/C=N/n3cn[nH]c3=S)ccc21,,3.55 µM (active)
O=C(COc1ccc(Cl)cc1)N(Cc1ccccc1)c1ccccn1,,0.501 µM (active)
C[C@@H](CN1c2ccccc2Sc2ccccc21)N(C)C,,inactive
CCN(CC)S(=O)(=O)c1cccc2c(N(C)C)cccc12,,3.98 µM (active)
CC=C(/C(=C/C)c1ccc(O)cc1)c1ccc(O)cc1,,3.16 µM (active)
O=[N+]([O-])c1ccc(/C=N/Nc2cc(Cl)nc(-c3ccccc3)n2)cc1,,inactive
Oc1c(Br)cc(Br)cc1CN(Cc1cc(Br)cc(Br)c1O)C1CCCCC1,,0.316 µM (active)
c1ccc(-c2nc3ccccn3c2NCc2ccc3c(c2)OCO3)cc1,,0.316 µM (active)
